Results on five compounds are retold here after PubChem BioAssay.

Calls of active or inactive are those of the source.

The nature of assay [1]: small molecules captured by biotinylated probe aFSTL3 – biochemical, small-molecule microarray, fluorescence 635/667, stem cell growth factor project, primary screen (AID 1064).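 Note: measures binding of the biotinylated anti-FSTL3 antibody to printed compounds.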 Conditions: higher = more signal.
Assay [2] can be described thus: binders from COS7 lysate, DM2A8 probe, primary screen, torsin A project, cell lysate, small-molecule microarray, fluorescence 635/667 (AID 1065). Conditions: higher = more signal, COS7 lysate expressing mutant human TOR1A.
Assay [3] can be described thus: small molecules captured by biotinylated probe aFGF2 – biochemical, small-molecule microarray, fluorescence 635/667, stem cell growth factor project, primary screen (AID 1067).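 Note: measures binding of biotinylated aFGF2 protein to printed compounds on slides; z-score merges feature fluorescence and signal-to-noise across triplicate slides.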 Conditions: higher = more signal.
The nature of assay [4]: small molecules captured by biotinylated probe aFGF10 – biochemical, small-molecule microarray, fluorescence 635/667, stem cell growth factor project, primary screen (AID 1071).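 Note: score merges 667 nm spot intensity and signal to noise from triplicate slides.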 Conditions: higher = more signal.
The target of assay [5] is Neurogenic locus notch homolog protein 2 (Homo sapiens) (UniProt Q04721). Description: small molecules binding Notch2 protein – biochemical, small-molecule microarray, 635 nm fluorescence, stem cell growth factors, primary screen (AID 1073). The conditions noted are these: higher = more signal.
For assay [6], the target named is Pro-neuregulin-1, membrane-bound isoform (Homo sapiens) (UniProt Q02297). The experiment in a line: small molecules binding neuregulin-1 protein – biochemical, small-molecule microarray, fluorescence 635/667, psychiatric disease protein project, primary screen (AID 1075).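 Note: score combines 667 nm spot fluorescence with signal to noise.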 Conditions: NRG1 binding, 635 nm fluorescence, higher = more signal.
Chain of Pro-neuregulin-1, membrane-bound isoform (Homo sapiens) (Q02297 whole entry, looked up, the tested form may be a part, canonical isoform): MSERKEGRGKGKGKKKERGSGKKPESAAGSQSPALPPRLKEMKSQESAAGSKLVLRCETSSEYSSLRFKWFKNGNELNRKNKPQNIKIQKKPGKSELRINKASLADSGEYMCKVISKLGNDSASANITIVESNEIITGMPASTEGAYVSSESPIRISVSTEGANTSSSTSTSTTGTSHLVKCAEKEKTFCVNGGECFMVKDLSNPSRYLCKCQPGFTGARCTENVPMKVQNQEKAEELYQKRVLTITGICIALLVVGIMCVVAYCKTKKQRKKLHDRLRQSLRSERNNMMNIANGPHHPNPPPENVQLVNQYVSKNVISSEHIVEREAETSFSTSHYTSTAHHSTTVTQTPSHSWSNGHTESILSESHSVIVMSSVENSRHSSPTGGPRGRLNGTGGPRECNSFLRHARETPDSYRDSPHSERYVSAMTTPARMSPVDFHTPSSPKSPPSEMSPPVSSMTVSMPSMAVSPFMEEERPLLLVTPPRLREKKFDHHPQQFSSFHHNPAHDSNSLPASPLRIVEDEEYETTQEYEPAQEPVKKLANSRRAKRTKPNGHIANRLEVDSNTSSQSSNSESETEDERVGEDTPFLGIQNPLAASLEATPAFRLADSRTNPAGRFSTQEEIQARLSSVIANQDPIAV
For assay [7], the system named is Neuregulin-1 EGF-like domain. Description: small molecules binding NRG1 EGF domain – biochemical, small-molecule microarray, 635 nm fluorescence, primary screen (AID 1081).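 Note: binding of the protein to compounds printed on small-molecule microarray slides.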 Conditions: higher = more signal.
Assay [8] in a line: FRG1 expression reporter modulators in myotubes – cell-based, C2C12 myotubes, firefly/Renilla luciferase, luminescence, FRG1 inhibition for FSHD, primary screen (AID 1084). The conditions noted are these: FRG1 promoter luciferase, higher = more signal, called active from +8 up or from −8 down.
Assay [9] in a line: small molecules captured by biotinylated probe aFST – biochemical, small-molecule microarray, fluorescence 635/667, stem cell growth factor project, primary screen (AID 1086).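 Note: score merges 667 nm fluorescence with signal-to-noise of each printed compound spot.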 The conditions noted are these: higher = more signal.
The nature of assay [10]: binders of probe aHhip on microarray, primary screen, stem cell growth factor project, biochemical, small-molecule microarray, fluorescence 635/667 (AID 1087).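 Note: score merges spot fluorescence at 667nm with spot signal to noise ratio.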 Conditions: higher = more signal.
For assay [11], the system named is PRMT1 (protein arginine N-methyltransferase 1). The experiment in a line: small molecules binding arginine methyltransferase PRMT1 – biochemical, small-molecule microarray, 635 nm fluorescence, primary screen (AID 1088).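 Note: binding of Prmt1 protein to compounds spotted on small-molecule microarray slides.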 The conditions noted are these: higher = more signal.
Assay [12] in a line: growth effects on S. cerevisiae YJM789 – YJM789 clinical isolate, OD600, 24 h, basal, primary screen (AID 1089).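 Note: growth of clinical yeast isolate S. cerevisiae YJM 789 seeded 1000 cells per well; test concentration not given here.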 The conditions noted are these: higher = more signal, called active from +8 up or from −8 down.
Assay [13] can be described thus: S. pombe growth modifiers, basal conditions – strain 972, OD600, 24 h, no modulator, primary screen (AID 1090).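 Note: basal condition with compound alone and no growth modifier present; test concentration not given here.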 Conditions: S. pombe 972 growth, higher = more signal, called active from +8 up or from −8 down.
Assay [14] is described as follows: budding yeast growth modifiers under rapamycin – strain BY4716, OD600, 96 h, primary screen (AID 1091). Note: test concentration not given here. The conditions noted are these: S. cerevisiae BY4716 + rapamycin, higher = more signal, called active from +8 up or from −8 down.
In assay [15] the target is Torsin-1A-interacting protein 2 (Homo sapiens) (UniProt Q8NFQ8). The experiment in a line: small molecules binding lysate-expressed LULL1 – cell lysate, human LULL1 lysate, 635/667 nm fluorescence, primary screen (AID 1092).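 Note: probe is lysate of COS7 cells overexpressing human LULL1; score merges per-feature 667 nm fluorescence with signal-to-noise.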 The conditions noted are these: small-molecule microarray, hLULL1 lysate binding, 635 nm fluorescence; higher = more signal.
Chain of Torsin-1A-interacting protein 2 (Homo sapiens) (Q8NFQ8 whole entry, looked up): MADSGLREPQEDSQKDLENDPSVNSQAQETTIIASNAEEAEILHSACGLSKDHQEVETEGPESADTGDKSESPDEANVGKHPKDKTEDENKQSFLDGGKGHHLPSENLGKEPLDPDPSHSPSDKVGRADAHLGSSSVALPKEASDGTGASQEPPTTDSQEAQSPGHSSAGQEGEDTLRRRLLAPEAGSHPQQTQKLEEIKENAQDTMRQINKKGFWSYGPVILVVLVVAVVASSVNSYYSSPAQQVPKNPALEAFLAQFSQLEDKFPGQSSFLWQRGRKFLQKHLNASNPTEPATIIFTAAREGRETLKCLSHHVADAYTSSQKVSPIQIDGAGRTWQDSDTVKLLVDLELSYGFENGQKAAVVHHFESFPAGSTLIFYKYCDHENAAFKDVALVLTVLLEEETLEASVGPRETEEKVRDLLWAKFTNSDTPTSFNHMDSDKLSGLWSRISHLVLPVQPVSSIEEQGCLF
A short description of assay [16]: optical density change of DRC41 E. coli – strain DRC41, OD650, 24 h, E. coli filamentation project, primary screen (AID 1093).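 Note: MC1000 strain lacking acrAB efflux and sulA so SOS filamentation is blocked; test concentration not given here.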 The conditions noted are these: E. coli DRC41 growth, higher = more signal, called active from +8 up or from −8 down.
Assay [17] can be described thus: probe aLefty2 binding to arrayed compounds – biochemical, biotinylated probe, 635/667 nm fluorescence, primary screen (AID 1094).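 Note: score merges spot fluorescence near 667 nm with spot signal-to-noise ratio.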 The conditions noted are these: small-molecule microarray, higher = more signal.
The subject of assay [18] is Noggin (protein binding on small-molecule microarray). The experiment in a line: small molecules binding Noggin protein – biochemical, 635/667 nm fluorescence, primary screen (AID 1095).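 Note: score merges 667 nm feature fluorescence with signal to noise over triplicate slides.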 Conditions: 635 nm fluorescence, higher = more signal.
Assay [19] concerns the target Neurogenic locus notch homolog protein 3 (Homo sapiens) (UniProt Q9UM47). The experiment in a line: small molecules binding NOTCH3 protein – biochemical, 635/667 nm fluorescence, primary screen (AID 1096). Conditions: small-molecule microarray, 635 nm fluorescence, higher = more signal.
Assay [20] in a line: probe aEGFR binding to arrayed compounds – biochemical, biotinylated probe, 635/667 nm fluorescence, primary screen (AID 1097).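 Note: probe is a biotinylated anti-EGFR antibody binding compounds printed on slides; score combines fluorescence near 667 nm and signal to noise of each spot.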 The conditions noted are these: small-molecule microarray, higher = more signal.

Chain of Neurogenic locus notch homolog protein 3 (Homo sapiens) (Q9UM47 whole entry, looked up): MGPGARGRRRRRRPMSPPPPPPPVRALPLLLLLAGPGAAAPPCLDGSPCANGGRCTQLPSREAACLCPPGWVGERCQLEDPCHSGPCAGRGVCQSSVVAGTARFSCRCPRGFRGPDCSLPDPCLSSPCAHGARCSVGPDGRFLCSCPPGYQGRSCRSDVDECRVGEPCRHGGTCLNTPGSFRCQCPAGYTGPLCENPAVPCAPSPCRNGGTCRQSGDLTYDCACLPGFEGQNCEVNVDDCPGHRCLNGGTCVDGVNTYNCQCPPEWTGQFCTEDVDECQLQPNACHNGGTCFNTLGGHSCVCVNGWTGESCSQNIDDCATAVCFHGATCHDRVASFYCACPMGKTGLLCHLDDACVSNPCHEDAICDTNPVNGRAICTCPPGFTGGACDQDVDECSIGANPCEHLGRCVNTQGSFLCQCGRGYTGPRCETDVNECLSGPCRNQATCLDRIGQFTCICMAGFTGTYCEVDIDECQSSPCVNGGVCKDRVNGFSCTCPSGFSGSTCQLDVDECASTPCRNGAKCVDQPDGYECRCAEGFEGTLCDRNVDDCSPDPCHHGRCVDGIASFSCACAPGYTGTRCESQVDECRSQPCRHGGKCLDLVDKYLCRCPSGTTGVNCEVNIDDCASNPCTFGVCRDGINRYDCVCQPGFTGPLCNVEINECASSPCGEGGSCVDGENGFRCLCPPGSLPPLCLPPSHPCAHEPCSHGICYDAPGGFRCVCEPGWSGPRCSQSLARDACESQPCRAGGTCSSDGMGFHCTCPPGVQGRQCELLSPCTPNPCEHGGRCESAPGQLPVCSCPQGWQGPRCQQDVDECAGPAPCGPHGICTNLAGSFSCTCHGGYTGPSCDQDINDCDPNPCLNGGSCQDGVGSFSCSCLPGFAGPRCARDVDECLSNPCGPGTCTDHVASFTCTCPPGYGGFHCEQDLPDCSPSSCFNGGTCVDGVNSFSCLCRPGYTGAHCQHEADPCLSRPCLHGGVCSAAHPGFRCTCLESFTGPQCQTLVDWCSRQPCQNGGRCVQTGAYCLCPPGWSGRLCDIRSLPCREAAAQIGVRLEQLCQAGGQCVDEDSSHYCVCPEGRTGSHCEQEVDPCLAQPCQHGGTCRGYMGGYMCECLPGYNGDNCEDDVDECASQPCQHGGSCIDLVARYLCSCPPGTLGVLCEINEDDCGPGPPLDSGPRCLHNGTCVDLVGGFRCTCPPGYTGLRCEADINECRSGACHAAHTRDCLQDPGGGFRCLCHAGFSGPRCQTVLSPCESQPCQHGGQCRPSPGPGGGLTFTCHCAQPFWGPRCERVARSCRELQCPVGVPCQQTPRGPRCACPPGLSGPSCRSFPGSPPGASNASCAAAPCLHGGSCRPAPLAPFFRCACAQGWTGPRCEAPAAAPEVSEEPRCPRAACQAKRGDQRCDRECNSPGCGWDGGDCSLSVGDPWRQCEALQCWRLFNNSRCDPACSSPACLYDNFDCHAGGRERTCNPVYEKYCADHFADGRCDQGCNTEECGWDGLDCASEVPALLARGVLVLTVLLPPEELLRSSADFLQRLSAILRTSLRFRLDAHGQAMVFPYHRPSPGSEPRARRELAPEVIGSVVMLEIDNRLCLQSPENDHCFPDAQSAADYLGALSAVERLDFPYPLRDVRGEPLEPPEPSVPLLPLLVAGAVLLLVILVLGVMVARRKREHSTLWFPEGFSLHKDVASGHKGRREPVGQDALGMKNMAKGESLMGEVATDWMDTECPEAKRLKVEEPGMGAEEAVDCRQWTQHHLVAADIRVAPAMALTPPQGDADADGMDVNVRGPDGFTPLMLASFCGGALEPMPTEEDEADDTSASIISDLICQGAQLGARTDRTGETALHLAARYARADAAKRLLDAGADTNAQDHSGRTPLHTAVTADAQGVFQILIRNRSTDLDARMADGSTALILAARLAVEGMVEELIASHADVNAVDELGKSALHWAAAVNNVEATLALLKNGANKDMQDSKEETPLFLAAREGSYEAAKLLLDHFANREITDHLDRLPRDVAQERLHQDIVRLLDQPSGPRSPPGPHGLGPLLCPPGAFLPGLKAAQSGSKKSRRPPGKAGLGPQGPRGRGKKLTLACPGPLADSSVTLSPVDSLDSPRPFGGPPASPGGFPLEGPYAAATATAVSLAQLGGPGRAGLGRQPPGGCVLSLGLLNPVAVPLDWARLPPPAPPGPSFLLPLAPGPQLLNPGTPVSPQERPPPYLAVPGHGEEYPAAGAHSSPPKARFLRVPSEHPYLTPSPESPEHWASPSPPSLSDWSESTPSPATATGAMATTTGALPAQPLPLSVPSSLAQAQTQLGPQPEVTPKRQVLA

Consider `CC(C)N1C(=O)C[C@@](C(=O)NCC(F)(F)F)(c2ccc([N+](=O)[O-])cc2)[C@H]1c1ccc(CO)cc1`, for which the composite z-score in [1] was 0.27; in assay [2], 0.513; in [3], -0.147; in assay [4], -0.336; in assay [5] it was -0.545; in assay [6] it was 0.769. Further, the composite z-score in assay [7] is 0.541; in [9] it was -0.531; in assay [10], -0.0994; in [11], 1.55; in [15], 3.32; in assay [17], -0.195. Moreover, the results for the composite z-score in [18], in assay [19] and in assay [20] were 0.493, 0.356 and -0.0987, respectively. Further, the z-score was -0.468 (inactive) in assay [8]; -0.804 (inactive) in [12]; -1.63 (inactive) in [13]; -1.63 (inactive) in [14]; -0.29 (inactive) in assay [16].

`C=CCC(OC(C)=O)[C@@H]1[C@@H](N(Cc2ccc(-c3ccccc3)cc2)C(=O)c2ccc(-c3ccccc3)cc2)c2cc(OCCCO)ccc2N1C(=O)Cc1ccc2ccccc2c1` (stereo not given in full): the composite z-score was -0.519 in assay [1]; 0.574 in assay [2]; -0.117 in assay [3]; 0.0381 in assay [4]; 0.186 in assay [5]; 0.0278 in assay [6]. Also, the composite z-score was -0.6 in assay [7]; 0.2 in [9]; -0.0631 in assay [10]; 0.758 in [11]; 0.765 in assay [15]; -0.119 in assay [17]. The values for the composite z-score in assay [18], in assay [19] and in [20] were 0.233, 0.3 and -0.17, respectively. For the same compound, the z-score in assay [8] is 0.187 (inactive); in assay [12] it was -0.609 (inactive); in assay [13] it was -0.214 (inactive); in [14], 0.218 (inactive); in assay [16], -0.763 (inactive).

Turning to `COCCOC(=O)N1C(=O)[C@@]2(c3cc(C#Cc4ccc(OC)cc4)ccc31)[C@H](c1ccc(O)cc1)N1[C@H](c3ccccc3)[C@H](c3ccccc3)OC(=O)[C@H]1[C@@H]2C(=O)N1CCc2cc(OC)c(OC)cc2C1`, the composite z-score in [1] turned out to be 0.0419; in assay [2] it was 0.87; in assay [3], 0.0415; in assay [4], 0.475; in assay [5], 0.971; in assay [6], 0.71. The composite z-score in assay [7] is 0.898; in assay [9], 0.611; in assay [10], 0.0873; in assay [11] it was 1.55; in [15] it was 2.49; in assay [17] it was -0.0412. Moreover, the values for the composite z-score in assay [18], in assay [19] and in assay [20] were 0.75, 1.08 and -0.115, respectively. Besides, the z-score was -0.0112 (inactive) in assay [8]; 0.728 (inactive) in assay [12]; -0.133 (inactive) in [13]; 0.803 (inactive) in assay [14]; 1.37 (inactive) in assay [16].

On to `C=CCNC(=O)[C@@H]1[C@H]2C(=O)O[C@H](c3ccccc3)[C@H](c3ccccc3)N2[C@H](c2ccc(O)cc2)[C@@]12C(=O)N(C(=O)OCCOC)c1ccc(C#CCNC(N)=O)cc12`, for which the composite z-score was 0.2 in assay [1]; 0.383 in [2]; 0.0793 in assay [3]; 0.714 in assay [4]; 0.211 in assay [5]; 1.22 in assay [6]. In addition, the composite z-score in assay [7] was 0.955; in [9], 1.15; in [10] it was -0.311; in assay [11] it was 1.03; in assay [15], 2.29; in assay [17], 0.261. Further, the composite z-score was 1.12 in [18], 1.1 in assay [19] and -0.0549 in [20]. The z-score is -0.989 (inactive) in assay [8]; -1.76 (inactive) in [12]; 0.18 (inactive) in assay [13]; 0.462 (inactive) in [14]; -0.213 (inactive) in assay [16].

Take `C=CCOC(=O)[C@H]1[C@@H]2C(=O)O[C@@H](c3ccccc3)[C@@H](c3ccccc3)N2[C@@H](c2ccc(OCCOC(=O)[C@H]3C[C@H]4C(=O)N[C@@H](CCCCN(C)C)C(=O)N4[C@H]3c3ccc(O)cc3)cc2)[C@]12C(=O)Nc1ccc(I)cc12`: the composite z-score was -0.38 in [1]; 1.01 in [2]; 0.0266 in assay [3]; 0.948 in [4]; 1.33 in assay [5]; 1.77 in assay [6]. In addition, the composite z-score in assay [7] was 1.3; in assay [9] it was 0.0907; in assay [10], -0.274; in [11] it was 1.55; in assay [15], 2.49; in assay [17], 0.172. Moreover, the values for the composite z-score in [18], in assay [19] and in [20] were 1.73, 1.07 and 0.124, respectively. The z-score was 1.49 (inactive) in [8]; -0.0743 (inactive) in assay [12]; -0.526 (inactive) in assay [13]; -0.698 (inactive) in assay [14]; -0.411 (inactive) in [16].
